Experimental data as given in the supplement of paper PMC7801607.

What was measured:
CHO = test: % viability of CHO cells (MTT); higher = less toxic; conditions: 48 h
Method in brief: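 After overnight attachment of CHO cells seeded at 10^6 cells/well in 200 µL, the medium was exchanged for fresh medium holding compound at 2 or 20 µM. Exposure lasted 48 h. Survival was read with the colorimetric tetrazolium (MTT) assay and expressed as percent of untreated cells.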

HepG2-A16-CD81 = test: % inhibition of HepG2 viability (CellTiter-Glo); higher = more toxic; conditions: 5 µM
[1] = tested on: Plasmodium falciparum NF54 stage IV/V gametocytes; test: % inhibition of gametocyte viability (PrestoBlue); higher = more inhibition; conditions: 48 h
Method in brief: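 Compound at 1 or 5 µM was incubated with Stage IV/V NF54 gametocytes (2% gametocytaemia, 5% haematocrit) for 48 h at 37 °C, stationary and hypoxic. A 2 h PrestoBlue step followed, with fluorescence read at 612 nm on transferred supernatant. Inhibition of gametocyte viability, in percent, was normalised to vehicle and kill controls from a single run.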

[2] = tested on: Plasmodium falciparum NF54 asexual blood stage; test: % inhibition of asexual blood stage proliferation (pLDH); higher = more inhibition; conditions: 72 h
Method in brief: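 Compound was tested at 2 or 20 µM against Plasmodium falciparum NF54 ring stages (1% haematocrit, 2% parasitaemia) for 72 h at 37 °C in 4% CO2, 3% O2 and 93% N2. Survival was read at 620 nm with the parasite lactate dehydrogenase assay, and inhibition of asexual proliferation was given as a percentage of controls.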

[3] = tested on: Plasmodium falciparum NF54 stage IV/V gametocytes; test: % inhibition of gametocyte viability (ATP bioluminescence); higher = more inhibition; conditions: 24 h
Method in brief: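 Compound at 1 or 5 µM was tested on stage IV/V NF54 gametocytes, enriched on density gradients and plated at 30,000 per well in 96-well plates. After 24 h at 37 °C, ATP was quantified by Promega BacTiter Glo bioluminescence. Values are percent inhibition of gametocyte viability from one run, normalised to controls.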

[4] = tested on: Plasmodium falciparum NF54 stage IV/V gametocytes; test: % inhibition of gametocyte viability (luciferase reporter); higher = more inhibition; conditions: 48 h
Method in brief: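 Percent inhibition came from luminescence and was normalised to controls in a single run. Gametocytes (stage IV/V, NF54-Pfs16-GFP-Luc line, 2% gametocytaemia, 2% haematocrit) were treated with compound at 1 or 5 µM and incubated for 48 h at 37 °C without agitation under hypoxia. Readings used 30 µL lysate with 30 µL Promega luciferin substrate on a GloMax-Multi+ reader, integrating for 10 s.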

[5] = tested on: Plasmodium berghei ANKA liver stage in HepG2-A16-CD81; test: % inhibition of liver stage parasite viability (luciferase); higher = more inhibition; conditions: 5 µM; 48 h
Procedure: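 Single-concentration screen of the MMV Pandemic Response Box. P. falciparum NF54 asexual blood stages: pLDH assay, 72 h at 37 °C, 2 and 20 µM, n=2. Stage IV/V gametocytes (NF54): luciferase reporter (NF54-Pfs16-GFP-Luc, 48 h), ATP bioluminescence (24 h) and PrestoBlue (48 h) at 1 and 5 µM, n=1. P. berghei liver stage (luciferase in HepG2-A16-CD81, 48 h post infection) at 5 µM, n=4. All normalised to DMSO and kill controls as % inhibition.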
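For % inhibition of HepG2 viability (CellTiter-Glo) in this document: HepG2-A16-CD81 hepatoma cells plated as in the liver-stage assay but without sporozoites, with DMSO wells as negative and 25 µM puromycin as positive control.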

Row | SMILES | % viability of CHO cells (CHO; 2 µM) [%] | % viability of CHO cells (CHO; 20 µM) [%] | % inhibition of HepG2 viability (HepG2-A16-CD81) [%] | % inhibition of gametocyte viability ([1]; 1 µM) [%] | % inhibition of gametocyte viability ([1]; 5 µM) [%] | % inhibition of asexual blood stage proliferation ([2]; 2 µM) [%] | % inhibition of asexual blood stage proliferation ([2]; 20 µM) [%] | % inhibition of gametocyte viability ([3]; 1 µM) [%] | % inhibition of gametocyte viability ([3]; 5 µM) [%] | % inhibition of gametocyte viability ([4]; 1 µM) [%] | % inhibition of gametocyte viability ([4]; 5 µM) [%] | % inhibition of liver stage parasite viability [5] [%]
1 | Nc1nc(O)c2ncn(COCCO)c2n1 | 98.5 | 121 | 1.64 | < 0 | 15.7 | 21.3 | 31.7 | < 0 | < 0 | < 0 | < 0 | 26.7
2 | O=C(O)c1ccccc1Sc1ncnc2sc3c(c12)CCC3 | 103 | 89.7 | 4.01 | 20 | 18.3 | -19.5 | -13.7 | 2.23 | < 0 | < 0 | < 0 | -30.6
3 | CC(N)C12CC3CC(CC(C3)C1)C2 (stereo not given) | 115 | 102 | -6.21 | 4.36 | 25 | 15.8 | 20.4 | 7.67 | 2.98 | < 0 | 3.24 | -6
4 | CC1CCc2c(N3CCC(O)CC3)c(F)cc3c(=O)c(C(=O)O)cn1c23 (stereo not given) | 84.2 | 87.6 | 2.9 | < 0 | 11.7 | 69.7 | 98.8 | < 0 | < 0 | 1.04 | 6.66 | 17.1
5 | C[C@H]1[C@@H](c2cccc(C(F)(F)F)c2)OC(=O)N1C(=O)NCc1cncc2ccccc12 | 93.8 | 118 | 12.1 | < 0 | 27.7 | -2.37 | 30.8 | < 0 | < 0 | < 0 | < 0 | 63.9
6 | Cc1c[nH]c(=O)nc1NCc1ccccc1 | 36.1 | 22.7 | -0.05 | 6.6 | 11.5 | 22.3 | 60.5 | < 0 | < 0 | < 0 | 4.07 | 18.3
7 | C=C(C)[C@@H]1CC[C@]2(C(=O)O)CC[C@]3(C)[C@H](CC[C@@H]4[C@@]5(C)CC[C@H](O)C(C)(C)[C@@H]5CC[C@]43C)[C@@H]12 | 98.8 | 111 | 27.7 | 26.9 | 19.3 | 36.2 | 67.2 | 12.2 | 8.94 | 3.4 | < 0 | 57
8 | CCCCN1C[C@H](O)[C@@H](O)[C@H](O)[C@H]1CO | 104 | 108 | -0.43 | < 0 | 1.8 | 18.5 | 43.4 | 3.94 | < 0 | < 0 | < 0 | 10.9
9 | O=C(c1ccccc1)N1CCN(c2ccccc2NC(=O)C(Cl)(Cl)Cl)CC1 | 113 | 74.3 | 3.18 | < 0 | 5.75 | 50.4 | 118 | < 0 | < 0 | < 0 | < 0 | 28.1
10 | Nc1cc(N)c2nc(-c3ccccc3)c(Nc3ccc(F)cc3)nc2c1 | 97.5 | 88.4 | 12.8 | < 0 | < 0 | 91 | 92.4 | < 0 | 19.7 | < 0 | < 0 | 43.9
11 | CC(Cc1ccccc1)C(=O)Nc1ccc(Cl)cc1C(=O)O (stereo not given) | 102 | 99.8 | 5.78 | < 0 | < 0 | 35.5 | 76.5 | < 0 | < 0 | 13.7 | 11.5 | 8.73
12 | NC(=O)c1cnccn1 | 96 | 75.7 | -2.12 | 9.19 | 38.1 | 38.1 | 70.3 | < 0 | < 0 | < 0 | 14.8 | 14.3
13 | O=C(NCCN1CCCCC1)c1cccc(C(F)(F)F)c1 | 96.7 | -13 | 1.19 | < 0 | < 0 | 16.9 | 78.6 | < 0 | 2.48 | 12.3 | < 0 | 20.2
14 | O=C(NO)C1(CS(=O)(=O)c2ccc(Oc3ccc(Cl)cc3)cc2)CCOCC1 | 108 | 76.6 | 7.05 | 22.6 | 28.2 | 28.1 | 34.1 | < 0 | < 0 | 2.48 | < 0 | 35.5
15 | Clc1ccc(COC(Cn2ccnc2)c2ccc(Cl)cc2Cl)c(Cl)c1 (stereo not given) | 89.6 | 135 | 4.88 | 10.1 | < 0 | 48.6 | 73.4 | < 0 | 20.2 | < 0 | 22.3 | 33.2
16 | O=C(O)c1sccc1S(=O)(=O)n1ccc2cc(Br)ccc21 | 93.4 | 97.8 | -1.44 | 12.3 | 30.7 | 49.8 | 84.9 | < 0 | < 0 | < 0 | < 0 | 8.54
17 | O=C(Nc1ccccc1C(=O)O)c1cccc(Oc2ccccc2)c1 | 113 | 61 | 6.41 | 37.4 | 5.84 | -5.74 | -12.5 | < 0 | < 0 | < 0 | < 0 | -3.28
18 | CCOc1ccc(C(=O)NCCc2ccccc2)cc1 | 119 | 77.8 | 1.88 | 31.4 | 70.5 | 34 | 76.1 | 6.61 | < 0 | < 0 | 64.1 | -19.9
19 | Cc1c(F)cccc1NC(=O)Nc1ccc(Cl)c(S(=O)(=O)[C@H]2CCCNC2)c1O | 115 | 118 | -8.8 | < 0 | < 0 | 15.9 | 41.5 | 8.93 | < 0 | 0.356 | < 0 | 13.1
20 | NC(=O)[C@@H]1CC[C@@H]2CN1C(=O)N2OS(=O)(=O)O | 82.9 | 117 | 4.71 | < 0 | < 0 | 30.8 | 16.5 | 1.17 | < 0 | < 0 | 1.87 | 12.2
